Test results taken from PubChem BioAssay (Tox21).
Inconclusive results are not listed. The source made the active and inactive calls. Unless noted, calls follow the shape of the full dose curve.

Tested on: not listed separately
Experiment: qHTS assay to identify small molecule antagonists of the sonic hedgehog signaling (Shh) pathway (AID 1259369); also: nearly all actives have a fitted effect of over 45% in size; also: potency is read from the fitted curve at half-maximal effect
Settings: NIH/3T3 Gli1-Luc reporter, Shh antagonist, luminescence 24 h; series mostly up to 92.4 µM; activity change, negative = inhibition: at the top concentration
Procedure, shortened: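 Cells are plated and held 4hr at 37 C, compounds (DMSO) are pinned in, conditioned medium is added to stimulate the pathway, and after 24hr luciferase reagent is added for 30min before luminescence is read.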
% is scaled to controls: 0 for no effect and ±100 for the full control effect.

Compound	activity change, negative = inhibition	Potency
CCCCCO	12.8% (inactive)	–
O=[N+]([O-])c1ccccc1CCO	0% (inactive)	–
CC(O)C(C)O (stereo unspecified)	-3.68% (inactive)	–
c1ccc(CN(Cc2ccccc2)Cc2ccccc2)cc1	5.29% (inactive)	–
CC(CCl)OC(C)CCl (stereo unspecified)	15% (inactive)	–
CCC(=O)O[C@]1(C(=O)COC)[C@@H](C)C[C@H]2[C@@H]3CCC4=CC(=O)C=C[C@]4(C)C3(F)[C@@H](O)C[C@@]21C (stereo partly specified)	-3.98% [at 42.5 µM] (inactive)	–
Clc1ccccc1-c1nc(-c2ccncc2)no1	0.893% [at 42.5 µM] (inactive)	–
CCOc1ccccc1O	1.33% (inactive)	–
C[Si](C)(C)O[Si](C)(C)O[Si](C)(C)C	0.428% (inactive)	–
CC(=O)S[C@H](C(=O)N[C@H]1Cc2ccccc2[C@H]2CCC[C@@H](C(=O)O)N2C1=O)C(C)C	0% (inactive)	–
CC/C=C/CCO	4.57% (inactive)	–
COC(=O)C(C)(C)C	21.6% (inactive)	–
S=c1[nH][nH]c(=S)s1	9.35% (inactive)	–
Cc1cc(C)n(CO)n1	0% (inactive)	–
O=C(O)c1ccccc1-n1cc(C(=O)O)c(=O)c2cc(Nc3c(F)cc(F)cc3Cl)c(Cl)cc21	1.37% (inactive)	–
CC(=O)OCC(=O)[C@@]1(O)CC[C@H]2[C@@H]3CCC4=CC(=O)C=C[C@]4(C)[C@@]3(F)[C@@H](O)C[C@@]21C	-28% [at 42.5 µM] (inactive)	–
CCC(C)CCCC(C)(C)O (stereo unspecified)	3.13% (inactive)	–
CCCCCCCCCCCCCCCCN	0.379% [at 42.5 µM] (inactive)	–
COc1ccc(/C=C/S(=O)(=O)NC(=O)c2ccc(C)cc2Cl)cc1	11.3% (inactive)	–

Compound	activity change, negative = inhibition	Potency
Cc1cccc(C)c1NC(=O)CN1CCCC1	-7.21% [at 42.5 µM] (inactive)	–
Cc1c(Nc2ncccc2C(=O)O)cccc1C(F)(F)F	6.82% [at 42.5 µM] (inactive)	–
O=C(O)c1cc(C(=O)O)cc([N+](=O)[O-])c1	8.98% (inactive)	–
CCCCC(CC)COCCC#N (stereo unspecified)	0% (inactive)	–
O=C1c2ccccc2C(=O)C1c1ccc2ccccc2n1	-36.5% [at 42.5 µM] (inactive)	–
CCc1cnc(C(=O)O)c(C(=O)O)c1	0% (inactive)	–
O=[N+]([O-])c1ccc(Cl)cc1Cl	-5.56% (inactive)	–
CCCCCC1CCC(=O)O1 (stereo unspecified)	6.95% (inactive)	–
Nc1nc(Cl)nc2c1ncn2[C@H]1C[C@H](O)[C@@H](CO)O1	–	0.383 µM (active)
O=Cc1ccc([N+](=O)[O-])cc1	27.7% (inactive)	–
C=CC(O)CCCCC (stereo unspecified)	5.67% (inactive)	–
Nc1ccccc1Nc1ccccc1	–	2.74 µM (active)
FC1(F)C(F)(F)C(F)(F)C2(F)C(F)(C1(F)F)C(F)(F)C(F)(F)C1(F)C(F)(F)C(F)(F)C(F)(F)C(F)(F)C12F (stereo unspecified)	23.9% (inactive)	–
C=C[Si]1(C)O[Si](C)(C=C)O[Si](C)(C=C)O[Si](C)(C=C)O1 (stereo unspecified)	–	30.6 µM (active)
OCCOc1cccc(OCCO)c1	7.13% (inactive)	–
O=C(O)COCC(=O)O	3.38% (inactive)	–
CCCCCCCCCC(C)C=O (stereo unspecified)	-3.76% (inactive)	–
CC(C)CCCCCCCOC(=O)c1ccc(C(=O)OCCCCCCCC(C)C)c(C(=O)OCCCCCCCC(C)C)c1	–	4.78 µM (active)

Biological target: Estrogen receptor beta (Homo sapiens) (UniProt Q92731)
Sequence (Q92731 whole entry, looked up): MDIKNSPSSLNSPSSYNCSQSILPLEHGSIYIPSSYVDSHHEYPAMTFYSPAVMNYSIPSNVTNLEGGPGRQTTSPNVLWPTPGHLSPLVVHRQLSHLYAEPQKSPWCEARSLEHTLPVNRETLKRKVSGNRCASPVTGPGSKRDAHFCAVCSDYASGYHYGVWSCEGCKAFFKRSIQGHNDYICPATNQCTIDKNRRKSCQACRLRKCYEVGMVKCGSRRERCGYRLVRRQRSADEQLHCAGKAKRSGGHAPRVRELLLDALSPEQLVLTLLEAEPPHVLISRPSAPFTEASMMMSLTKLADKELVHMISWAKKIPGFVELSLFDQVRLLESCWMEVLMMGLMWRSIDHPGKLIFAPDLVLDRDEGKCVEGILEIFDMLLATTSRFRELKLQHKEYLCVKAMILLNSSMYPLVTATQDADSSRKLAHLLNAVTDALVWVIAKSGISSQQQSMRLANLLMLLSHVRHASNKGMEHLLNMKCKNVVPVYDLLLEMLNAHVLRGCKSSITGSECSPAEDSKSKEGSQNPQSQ
Experiment: qHTS assay to identify small molecule agonists of the estrogen receptor beta (ER-beta) signaling pathway (AID 1259377; active = well fitted activation curve with a large enough effect in the signal ratio in the repeat runs, not every such curve was filed as active; the % refers to the signal ratio)
Settings: ER-beta-UAS-bla HEK293T, beta-lactamase FRET ratio, 16 h; series mostly up to 92.4 µM; activation: at the top concentration
Procedure, shortened: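 Ratiometric beta-lactamase FRET read-out came after 2 h substrate loading at room temperature. It followed 16 h compound treatment at 37C of GripTite HEK293T cells carrying a UAS-bla reporter, plated in 2% charcoal-stripped FBS medium.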

Compound	activation
O=[N+]([O-])c1ccccc1CCO	1.46% (inactive)
CC(O)C(C)O (stereo unspecified)	0.513% (inactive)
c1ccc(CN(Cc2ccccc2)Cc2ccccc2)cc1	-0.582% (inactive)
CCC(=O)O[C@]1(C(=O)COC)[C@@H](C)C[C@H]2[C@@H]3CCC4=CC(=O)C=C[C@]4(C)C3(F)[C@@H](O)C[C@@]21C (stereo partly specified)	0.143% [at 42.5 µM] (inactive)
C=CC(C)(O)CC/C=C(/C)CCC=C(C)C (stereo unspecified)	1.62% (inactive)
C[Si](C)(C)O[Si](C)(C)O[Si](C)(C)C	2.5% (inactive)
S=c1[nH][nH]c(=S)s1	0.649% (inactive)
O=C(O)c1ccccc1-n1cc(C(=O)O)c(=O)c2cc(Nc3c(F)cc(F)cc3Cl)c(Cl)cc21	3.41% (inactive)
CC(=O)OCC(=O)[C@@]1(O)CC[C@H]2[C@@H]3CCC4=CC(=O)C=C[C@]4(C)[C@@]3(F)[C@@H](O)C[C@@]21C	1.07% [at 42.5 µM] (inactive)
COc1ccc(/C=C/S(=O)(=O)NC(=O)c2ccc(C)cc2Cl)cc1	-0.807% (inactive)
Cc1cccc(C)c1NC(=O)CN1CCCC1	3.52% [at 42.5 µM] (inactive)
O=C1c2ccccc2C(=O)C1c1ccc2ccccc2n1	-2.33% [at 42.5 µM] (inactive)
CCCCCC1CCC(=O)O1 (stereo unspecified)	0.818% (inactive)
Nc1ccccc1Nc1ccccc1	-5.73% (inactive)
FC1(F)C(F)(F)C(F)(F)C2(F)C(F)(C1(F)F)C(F)(F)C(F)(F)C1(F)C(F)(F)C(F)(F)C(F)(F)C(F)(F)C12F (stereo unspecified)	-0.111% (inactive)
C=C[Si]1(C)O[Si](C)(C=C)O[Si](C)(C=C)O[Si](C)(C=C)O1 (stereo unspecified)	-0.0295% (inactive)
CC(C)CCCCCCCOC(=O)c1ccc(C(=O)OCCCCCCCC(C)C)c(C(=O)OCCCCCCCC(C)C)c1	-0.636% (inactive)

Biological target: Estrogen receptor beta (Homo sapiens) (UniProt Q92731)
Experiment: qHTS assay to identify small molecule antagonists of the estrogen receptor beta (ER-beta) signaling pathway (AID 1259378; active = well fitted inhibition curve with a large enough effect in the signal ratio in the repeat runs, not every such curve was filed as active; the % refers to the signal ratio)
Settings: ER-beta-UAS-bla HEK293T, beta-lactamase FRET ratio, 16 h; series mostly up to 92.4 µM; activity, negative = inhibition: at the top concentration
Procedure, shortened: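 ER-beta-UAS-bla HEK293T (GripTite) cells in 2% charcoal-stripped FBS medium were preincubated 6 hr at 37C, dosed with compound, then stimulated with 1 nM E2 (final) for 16 hr; beta-lactamase reporter read by B/G FRET fluorescence after 2 hr substrate loading.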

Compound	activity, negative = inhibition
CCCCCO	-0.935% (inactive)
O=[N+]([O-])c1ccccc1CCO	18.3% (inactive)
CC(O)C(C)O (stereo unspecified)	0.263% (inactive)
CC(CCl)OC(C)CCl (stereo unspecified)	0.0766% (inactive)
C=CC(C)(O)CC/C=C(/C)CCC=C(C)C (stereo unspecified)	-0.134% (inactive)
CCOc1ccccc1O	19.4% (inactive)
C[Si](C)(C)O[Si](C)(C)O[Si](C)(C)C	-6.82% (inactive)
CC/C=C/CCO	4.79% (inactive)
S=c1[nH][nH]c(=S)s1	-0.192% (inactive)
O=C(O)c1ccccc1-n1cc(C(=O)O)c(=O)c2cc(Nc3c(F)cc(F)cc3Cl)c(Cl)cc21	0.526% (inactive)
CC(=O)OCC(=O)[C@@]1(O)CC[C@H]2[C@@H]3CCC4=CC(=O)C=C[C@]4(C)[C@@]3(F)[C@@H](O)C[C@@]21C	-15.4% [at 42.5 µM] (inactive)
CCC(C)CCCC(C)(C)O (stereo unspecified)	-4.38% (inactive)
Cc1cccc(C)c1NC(=O)CN1CCCC1	-0.488% [at 42.5 µM] (inactive)
CCCCCC1CCC(=O)O1 (stereo unspecified)	0.57% (inactive)
FC1(F)C(F)(F)C(F)(F)C2(F)C(F)(C1(F)F)C(F)(F)C(F)(F)C1(F)C(F)(F)C(F)(F)C(F)(F)C(F)(F)C12F (stereo unspecified)	9.42% (inactive)
C=C[Si]1(C)O[Si](C)(C=C)O[Si](C)(C=C)O[Si](C)(C=C)O1 (stereo unspecified)	4.39% (inactive)
CC(C)CCCCCCCOC(=O)c1ccc(C(=O)OCCCCCCCC(C)C)c(C(=O)OCCCCCCCC(C)C)c1	9.91% (inactive)
